# Assay results taken from paper PMC7862700, “An all-to-all approach to the identification of sequence-specific readers for epigenetic DNA modifications on cytosine”.
# Tests used:
# Assay in all cases: DAPPL (digital affinity profiling via proximity ligation, sequencing); 10 mM Tris-HCl pH 7.5, 50 mM NaCl, 1 mM DTT, 4% glycerol, room temperature, 30 min; GST-TFs on glutathione beads, 16-mer random dsDNA library, 0.1% formaldehyde crosslink after washing; high values mean tight binding
# FEV = molecular target: T1, FEV (Homo sapiens, UniProt Q99581 1-238); conditions: protein: recombinant; tags: N-terminal GST; dsDNA, one strand shown
# T1 sequence: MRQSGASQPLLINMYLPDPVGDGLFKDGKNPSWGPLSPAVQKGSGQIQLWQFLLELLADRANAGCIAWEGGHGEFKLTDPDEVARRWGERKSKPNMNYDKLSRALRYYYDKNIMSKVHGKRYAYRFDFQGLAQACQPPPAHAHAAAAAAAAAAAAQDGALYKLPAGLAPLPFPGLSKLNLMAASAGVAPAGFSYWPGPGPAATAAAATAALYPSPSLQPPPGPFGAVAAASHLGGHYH
# Procedure, shortened: (§1)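 After expression in yeast as GST fusions, human transcription factors were bound to glutathione beads, DNA-barcoded and mixed with a tag-only sample. The pools were incubated with 200 nmole of a 16-mer random double-stranded DNA library in Tris/NaCl/DTT/glycerol buffer (30 min, room temperature), washed and crosslinked with 0.1% formaldehyde. Proximity ligation with BsaI/T4 ligase ran for 1 h at 37 °C, before PCR amplification and sequencing on an Illumina NextSeq500. Binding signal is a hexamer's read frequency for a factor divided by its frequency for the tag-only sample.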
# ETV5 = ETV5 (Homo sapiens, UniProt P41161 1-510); conditions: protein: recombinant; tags: N-terminal GST; dsDNA, one strand shown
# ETV5, sequence (P41161 whole entry): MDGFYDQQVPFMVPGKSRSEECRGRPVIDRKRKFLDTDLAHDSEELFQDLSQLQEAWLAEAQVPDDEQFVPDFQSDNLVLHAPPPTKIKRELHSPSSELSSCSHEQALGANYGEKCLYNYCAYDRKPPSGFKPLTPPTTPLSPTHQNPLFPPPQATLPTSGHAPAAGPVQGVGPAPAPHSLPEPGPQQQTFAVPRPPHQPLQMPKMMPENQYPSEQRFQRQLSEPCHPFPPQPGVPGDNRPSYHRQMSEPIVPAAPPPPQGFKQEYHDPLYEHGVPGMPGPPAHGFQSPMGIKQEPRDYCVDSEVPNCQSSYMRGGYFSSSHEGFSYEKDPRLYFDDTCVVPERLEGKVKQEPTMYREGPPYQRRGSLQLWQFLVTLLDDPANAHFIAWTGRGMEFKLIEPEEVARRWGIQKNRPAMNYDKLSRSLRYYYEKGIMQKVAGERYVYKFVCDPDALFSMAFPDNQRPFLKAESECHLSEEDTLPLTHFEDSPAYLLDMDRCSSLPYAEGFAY
# Procedure, shortened: as §1
# HSF1 = HSF1 (Homo sapiens, UniProt Q00613 1-529); conditions: protein: recombinant; tags: N-terminal GST; chain copies: 3; dsDNA, one strand shown
# HSF1, sequence (Q00613 whole entry): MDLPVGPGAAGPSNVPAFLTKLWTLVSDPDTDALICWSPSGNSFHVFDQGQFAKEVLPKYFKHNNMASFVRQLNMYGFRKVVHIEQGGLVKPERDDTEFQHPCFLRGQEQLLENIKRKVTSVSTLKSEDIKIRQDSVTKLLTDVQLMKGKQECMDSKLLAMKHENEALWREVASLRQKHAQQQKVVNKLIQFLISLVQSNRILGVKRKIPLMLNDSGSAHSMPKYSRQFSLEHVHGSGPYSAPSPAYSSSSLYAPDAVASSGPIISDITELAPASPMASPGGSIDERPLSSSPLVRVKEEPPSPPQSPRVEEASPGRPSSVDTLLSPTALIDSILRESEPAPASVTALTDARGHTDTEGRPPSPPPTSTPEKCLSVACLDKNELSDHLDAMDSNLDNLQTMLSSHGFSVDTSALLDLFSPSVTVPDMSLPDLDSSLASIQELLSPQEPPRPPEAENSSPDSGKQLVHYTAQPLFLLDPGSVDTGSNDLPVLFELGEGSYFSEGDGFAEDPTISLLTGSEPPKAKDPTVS
# Procedure, shortened: as §1
# SPIC = molecular target: T2, SPIC (Homo sapiens, UniProt Q8N5J4 1-248); conditions: protein: recombinant; tags: N-terminal GST; dsDNA, one strand shown
# T2 sequence: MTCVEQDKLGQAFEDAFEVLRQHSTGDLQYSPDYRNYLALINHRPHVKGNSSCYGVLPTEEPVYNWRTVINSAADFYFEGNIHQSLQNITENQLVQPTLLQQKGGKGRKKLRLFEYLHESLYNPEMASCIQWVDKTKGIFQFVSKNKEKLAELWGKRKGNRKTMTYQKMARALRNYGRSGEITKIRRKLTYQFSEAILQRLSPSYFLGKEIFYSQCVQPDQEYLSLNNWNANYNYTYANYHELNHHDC
# Procedure, shortened: as §1
# ELF4 = ELF4 (Homo sapiens, UniProt Q99607 1-663); conditions: protein: recombinant; tags: N-terminal GST; dsDNA, one strand shown
# ELF4, sequence (Q99607 whole entry): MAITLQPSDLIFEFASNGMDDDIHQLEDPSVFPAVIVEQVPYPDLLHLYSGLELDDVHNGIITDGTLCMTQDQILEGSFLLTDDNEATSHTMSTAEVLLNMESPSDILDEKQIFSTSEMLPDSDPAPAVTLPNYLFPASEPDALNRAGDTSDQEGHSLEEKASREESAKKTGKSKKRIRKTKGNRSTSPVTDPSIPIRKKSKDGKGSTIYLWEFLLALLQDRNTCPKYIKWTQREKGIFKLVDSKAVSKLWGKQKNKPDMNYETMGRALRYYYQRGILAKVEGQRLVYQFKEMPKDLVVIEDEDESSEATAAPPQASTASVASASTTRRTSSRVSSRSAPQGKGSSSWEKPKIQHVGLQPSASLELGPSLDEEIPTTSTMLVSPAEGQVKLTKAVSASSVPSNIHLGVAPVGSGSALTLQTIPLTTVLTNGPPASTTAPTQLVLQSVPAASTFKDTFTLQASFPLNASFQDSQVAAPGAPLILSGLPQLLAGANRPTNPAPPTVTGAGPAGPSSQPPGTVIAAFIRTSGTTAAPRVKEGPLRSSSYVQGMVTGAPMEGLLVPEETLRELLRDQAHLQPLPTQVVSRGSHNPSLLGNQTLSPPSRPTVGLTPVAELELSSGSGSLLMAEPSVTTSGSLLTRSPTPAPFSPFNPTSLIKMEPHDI
# Procedure, shortened: as §1
# ELK4 = molecular target: T3, ELK4 (Homo sapiens, UniProt P28324-2 1-405); conditions: protein: recombinant; tags: N-terminal GST; dsDNA, one strand shown
# T3 sequence: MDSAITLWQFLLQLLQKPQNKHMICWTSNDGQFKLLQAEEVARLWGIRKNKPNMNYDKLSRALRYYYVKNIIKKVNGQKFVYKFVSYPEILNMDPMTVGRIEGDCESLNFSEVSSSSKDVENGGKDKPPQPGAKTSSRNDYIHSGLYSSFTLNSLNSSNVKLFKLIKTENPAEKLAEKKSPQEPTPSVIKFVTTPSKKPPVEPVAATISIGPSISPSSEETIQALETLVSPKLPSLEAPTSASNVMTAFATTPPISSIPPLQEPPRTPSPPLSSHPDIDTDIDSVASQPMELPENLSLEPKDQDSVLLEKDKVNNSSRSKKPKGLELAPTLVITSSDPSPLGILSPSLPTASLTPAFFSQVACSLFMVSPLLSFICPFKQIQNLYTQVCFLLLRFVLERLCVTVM
# Procedure, shortened: as §1
# ETV2 = molecular target: T4, ETV2 (Homo sapiens, UniProt O00321 1-342); conditions: protein: recombinant; tags: N-terminal GST; dsDNA, one strand shown
# T4 sequence: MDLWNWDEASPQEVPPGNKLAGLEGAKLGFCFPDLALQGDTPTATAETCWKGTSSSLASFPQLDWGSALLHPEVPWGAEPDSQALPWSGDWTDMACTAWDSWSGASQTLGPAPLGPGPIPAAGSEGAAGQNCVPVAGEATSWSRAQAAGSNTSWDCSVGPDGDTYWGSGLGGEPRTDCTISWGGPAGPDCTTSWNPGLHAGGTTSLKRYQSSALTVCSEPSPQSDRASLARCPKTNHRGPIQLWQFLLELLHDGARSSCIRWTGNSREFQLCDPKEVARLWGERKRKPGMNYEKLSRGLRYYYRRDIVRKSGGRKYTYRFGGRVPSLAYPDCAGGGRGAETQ
# Procedure, shortened: as §1
# ELF3 = molecular target: T5, ELF3 (Homo sapiens, UniProt P78545 1-371); conditions: protein: recombinant; tags: N-terminal GST; dsDNA, one strand shown
# T5 sequence: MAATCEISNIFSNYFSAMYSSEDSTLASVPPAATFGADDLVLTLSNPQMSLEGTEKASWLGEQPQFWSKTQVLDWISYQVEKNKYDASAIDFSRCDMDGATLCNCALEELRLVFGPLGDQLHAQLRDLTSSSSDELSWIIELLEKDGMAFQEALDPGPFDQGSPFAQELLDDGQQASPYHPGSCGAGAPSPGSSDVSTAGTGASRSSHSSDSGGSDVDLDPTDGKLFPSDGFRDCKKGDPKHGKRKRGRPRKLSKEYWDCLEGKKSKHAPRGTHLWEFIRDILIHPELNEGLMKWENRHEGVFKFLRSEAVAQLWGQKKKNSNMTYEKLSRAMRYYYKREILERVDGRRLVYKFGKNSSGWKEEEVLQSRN
# Procedure, shortened: as §1
# CRX = CRX (Homo sapiens, UniProt O43186 1-299); conditions: protein: recombinant; tags: N-terminal GST; dsDNA, one strand shown
# CRX, sequence (O43186 whole entry): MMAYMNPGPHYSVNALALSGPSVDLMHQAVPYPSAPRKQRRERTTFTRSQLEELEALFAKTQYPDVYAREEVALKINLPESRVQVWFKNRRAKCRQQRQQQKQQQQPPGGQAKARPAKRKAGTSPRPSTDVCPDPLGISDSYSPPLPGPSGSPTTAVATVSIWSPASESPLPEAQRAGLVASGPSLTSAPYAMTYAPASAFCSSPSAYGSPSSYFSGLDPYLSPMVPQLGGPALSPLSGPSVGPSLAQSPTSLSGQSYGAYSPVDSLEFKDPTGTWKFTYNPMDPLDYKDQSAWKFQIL
# Procedure, shortened: as §1
# ETV1 = ETV1 (Homo sapiens, UniProt P50549 1-477); conditions: protein: recombinant; tags: N-terminal GST; dsDNA, one strand shown
# ETV1, sequence (P50549 whole entry): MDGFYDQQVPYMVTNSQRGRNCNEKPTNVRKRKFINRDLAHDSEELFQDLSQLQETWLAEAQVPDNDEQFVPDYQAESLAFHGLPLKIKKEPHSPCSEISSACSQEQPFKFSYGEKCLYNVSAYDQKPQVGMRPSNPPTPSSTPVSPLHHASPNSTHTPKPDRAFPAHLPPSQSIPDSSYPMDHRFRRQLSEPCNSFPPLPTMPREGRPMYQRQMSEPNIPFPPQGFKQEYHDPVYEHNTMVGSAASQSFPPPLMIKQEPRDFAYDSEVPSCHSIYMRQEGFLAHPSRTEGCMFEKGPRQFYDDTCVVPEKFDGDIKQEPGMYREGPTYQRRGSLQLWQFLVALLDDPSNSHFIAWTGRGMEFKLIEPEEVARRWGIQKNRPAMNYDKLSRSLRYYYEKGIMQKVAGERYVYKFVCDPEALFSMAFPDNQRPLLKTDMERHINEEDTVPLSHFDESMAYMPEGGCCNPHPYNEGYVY
# Procedure, shortened: as §1
# ERF = molecular target: T6, ERF (Homo sapiens, UniProt P50548 1-548); conditions: protein: recombinant; tags: N-terminal GST; dsDNA, one strand shown
# T6 sequence: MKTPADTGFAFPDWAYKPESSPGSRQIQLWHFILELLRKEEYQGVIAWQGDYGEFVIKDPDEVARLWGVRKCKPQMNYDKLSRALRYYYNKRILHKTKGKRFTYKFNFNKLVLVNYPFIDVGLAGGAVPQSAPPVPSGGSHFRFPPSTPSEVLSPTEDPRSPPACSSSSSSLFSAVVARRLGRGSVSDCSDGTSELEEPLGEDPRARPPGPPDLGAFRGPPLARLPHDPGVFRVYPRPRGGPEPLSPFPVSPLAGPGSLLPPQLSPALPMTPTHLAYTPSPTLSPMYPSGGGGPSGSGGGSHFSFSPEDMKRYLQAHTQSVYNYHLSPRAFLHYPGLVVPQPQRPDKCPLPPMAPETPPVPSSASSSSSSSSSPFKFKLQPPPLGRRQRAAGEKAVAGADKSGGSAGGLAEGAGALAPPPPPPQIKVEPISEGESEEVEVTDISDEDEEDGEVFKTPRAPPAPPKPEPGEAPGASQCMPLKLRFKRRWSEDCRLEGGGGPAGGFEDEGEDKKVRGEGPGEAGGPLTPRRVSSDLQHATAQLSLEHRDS
# Procedure, shortened: as §1
# ETV3L = molecular target: T7, ETV3L (Homo sapiens, UniProt Q6ZN32 1-361); conditions: protein: recombinant; tags: N-terminal GST; dsDNA, one strand shown
# T7 sequence: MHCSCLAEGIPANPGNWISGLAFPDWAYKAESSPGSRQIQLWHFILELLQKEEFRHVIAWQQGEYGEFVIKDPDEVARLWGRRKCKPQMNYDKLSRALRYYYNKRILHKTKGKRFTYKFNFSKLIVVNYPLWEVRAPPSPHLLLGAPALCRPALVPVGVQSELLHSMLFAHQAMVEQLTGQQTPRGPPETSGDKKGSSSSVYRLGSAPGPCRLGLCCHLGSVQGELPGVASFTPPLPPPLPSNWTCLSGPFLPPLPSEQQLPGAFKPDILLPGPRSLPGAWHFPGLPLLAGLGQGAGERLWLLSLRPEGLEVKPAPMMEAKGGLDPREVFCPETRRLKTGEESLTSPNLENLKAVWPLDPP
# Procedure, shortened: as §1
# ETS2 = molecular target: T8, ETS2 (Homo sapiens, UniProt P15036 1-469); conditions: protein: recombinant; tags: N-terminal GST; dsDNA, one strand shown
# T8 sequence: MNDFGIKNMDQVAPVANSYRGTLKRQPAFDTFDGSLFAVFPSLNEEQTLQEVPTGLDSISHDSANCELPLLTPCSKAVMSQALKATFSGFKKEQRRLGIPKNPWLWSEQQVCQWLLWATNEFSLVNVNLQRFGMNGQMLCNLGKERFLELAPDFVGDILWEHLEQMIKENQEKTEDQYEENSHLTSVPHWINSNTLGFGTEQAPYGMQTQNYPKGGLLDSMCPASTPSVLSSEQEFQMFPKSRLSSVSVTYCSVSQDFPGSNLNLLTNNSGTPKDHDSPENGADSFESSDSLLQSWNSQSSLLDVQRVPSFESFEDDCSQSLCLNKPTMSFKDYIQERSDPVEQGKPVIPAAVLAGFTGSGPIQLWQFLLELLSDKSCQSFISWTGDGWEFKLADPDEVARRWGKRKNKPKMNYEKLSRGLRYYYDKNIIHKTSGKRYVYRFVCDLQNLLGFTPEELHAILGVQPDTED
# Procedure, shortened: as §1
# SPDEF = molecular target: T9, SPDEF (Homo sapiens, UniProt O95238 1-335); conditions: protein: recombinant; tags: N-terminal GST; dsDNA, one strand shown
# T9 sequence: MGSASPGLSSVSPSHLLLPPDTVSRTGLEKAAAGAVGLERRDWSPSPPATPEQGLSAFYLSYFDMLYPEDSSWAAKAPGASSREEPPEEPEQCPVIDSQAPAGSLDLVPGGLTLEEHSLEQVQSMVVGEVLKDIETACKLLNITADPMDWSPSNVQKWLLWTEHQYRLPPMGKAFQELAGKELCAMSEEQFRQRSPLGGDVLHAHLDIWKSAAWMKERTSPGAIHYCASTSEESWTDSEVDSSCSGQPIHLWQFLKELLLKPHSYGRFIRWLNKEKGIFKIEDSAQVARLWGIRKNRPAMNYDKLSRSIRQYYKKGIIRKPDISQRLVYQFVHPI
# Procedure, shortened: as §1
# ETV7 = molecular target: T10, ETV7 (Homo sapiens, UniProt Q9Y603 1-341); conditions: protein: recombinant; tags: N-terminal GST; dsDNA, one strand shown
# T10 sequence: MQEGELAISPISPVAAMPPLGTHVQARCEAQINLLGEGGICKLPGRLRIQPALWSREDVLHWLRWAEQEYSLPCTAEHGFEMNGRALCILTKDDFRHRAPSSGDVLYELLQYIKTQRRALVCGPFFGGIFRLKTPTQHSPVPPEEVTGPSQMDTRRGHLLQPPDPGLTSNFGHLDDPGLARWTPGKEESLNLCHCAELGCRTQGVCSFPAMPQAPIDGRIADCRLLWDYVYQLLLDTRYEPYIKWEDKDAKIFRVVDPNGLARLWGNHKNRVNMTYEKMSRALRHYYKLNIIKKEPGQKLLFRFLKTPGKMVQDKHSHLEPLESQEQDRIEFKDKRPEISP
# Procedure, shortened: as §1
# ELF5 = molecular target: T11, ELF5 (Homo sapiens, UniProt Q9UKW6-2 1-255); conditions: protein: recombinant; tags: N-terminal GST; dsDNA, one strand shown
# T11 sequence: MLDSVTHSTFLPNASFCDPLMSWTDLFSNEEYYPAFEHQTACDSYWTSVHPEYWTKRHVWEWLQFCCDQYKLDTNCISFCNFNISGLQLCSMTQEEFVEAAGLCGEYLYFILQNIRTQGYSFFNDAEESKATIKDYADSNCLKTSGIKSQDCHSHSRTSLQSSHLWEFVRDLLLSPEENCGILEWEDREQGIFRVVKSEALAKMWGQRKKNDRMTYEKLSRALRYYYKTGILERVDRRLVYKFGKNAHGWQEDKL
# Procedure, shortened: as §1
# ETV3 = molecular target: T12, ETV3 (Homo sapiens, UniProt P41162-2 1-143); conditions: protein: recombinant; tags: N-terminal GST; dsDNA, one strand shown
# T12 sequence: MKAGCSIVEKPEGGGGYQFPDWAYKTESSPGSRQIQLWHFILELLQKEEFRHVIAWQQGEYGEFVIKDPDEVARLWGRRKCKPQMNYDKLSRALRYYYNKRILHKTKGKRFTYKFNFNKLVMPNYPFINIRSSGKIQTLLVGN
# Procedure, shortened: as §1
# ETV6 = ETV6 (Homo sapiens, UniProt P41212 1-452); conditions: protein: recombinant; tags: N-terminal GST; dsDNA, one strand shown
# ETV6, sequence (P41212 whole entry): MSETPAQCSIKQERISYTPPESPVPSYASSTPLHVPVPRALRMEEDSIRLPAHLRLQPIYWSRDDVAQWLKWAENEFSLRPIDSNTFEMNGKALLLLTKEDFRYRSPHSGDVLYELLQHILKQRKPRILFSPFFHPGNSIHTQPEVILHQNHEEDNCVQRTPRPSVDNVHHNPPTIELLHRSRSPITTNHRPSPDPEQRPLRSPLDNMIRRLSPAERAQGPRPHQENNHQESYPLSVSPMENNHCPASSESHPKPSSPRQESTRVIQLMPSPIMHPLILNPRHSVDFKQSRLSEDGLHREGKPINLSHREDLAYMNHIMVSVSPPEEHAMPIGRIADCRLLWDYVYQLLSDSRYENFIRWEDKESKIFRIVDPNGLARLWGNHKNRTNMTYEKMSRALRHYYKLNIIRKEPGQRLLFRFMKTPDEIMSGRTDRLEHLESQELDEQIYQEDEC
# Procedure, shortened: as §1
sequence,measurement,setting,value
CCTCCC,binding signal,FEV,"1.59 fold enrichment (6-mer frequency, TF over GST control)"
same,binding signal,ETV5,"1.55 fold enrichment (6-mer frequency, TF over GST control)"
same,binding signal,HSF1,"1.12 fold enrichment (6-mer frequency, TF over GST control)"
same,binding signal,SPIC,"1.65 fold enrichment (6-mer frequency, TF over GST control)"
same,binding signal,ELF4,"1.66 fold enrichment (6-mer frequency, TF over GST control)"
same,binding signal,ELK4,"1.3 fold enrichment (6-mer frequency, TF over GST control)"
same,binding signal,ETV2,"1.71 fold enrichment (6-mer frequency, TF over GST control)"
same,binding signal,ELF3,"1.36 fold enrichment (6-mer frequency, TF over GST control)"
same,binding signal,CRX,"1.21 fold enrichment (6-mer frequency, TF over GST control)"
same,binding signal,ETV1,"1.36 fold enrichment (6-mer frequency, TF over GST control)"
same,binding signal,ERF,"1.59 fold enrichment (6-mer frequency, TF over GST control)"
same,binding signal,ETV3L,"1.49 fold enrichment (6-mer frequency, TF over GST control)"
same,binding signal,ETS2,"1.58 fold enrichment (6-mer frequency, TF over GST control)"
same,binding signal,SPDEF,"1.38 fold enrichment (6-mer frequency, TF over GST control)"
same,binding signal,ETV7,"1.44 fold enrichment (6-mer frequency, TF over GST control)"
same,binding signal,ELF5,"1.49 fold enrichment (6-mer frequency, TF over GST control)"
same,binding signal,ETV3,"1.43 fold enrichment (6-mer frequency, TF over GST control)"
same,binding signal,ETV6,"1.44 fold enrichment (6-mer frequency, TF over GST control)"
